Source: PubChem BioAssay (National Center for Advancing Translational Sciences (NCATS))
Pf growth 96h – P. falciparum growth inhibition at 96 hours; AID 504834; hit rate 6.9% among 320,000; Potency, µM (highest dose often 28.7 µM), most hits filed as inhibitors; P. falciparum luciferase reporter growth, 96 h; active = well fitted inhibition curve with a large enough effect; inconclusive = small, poorly fitted or top-dose-only effect, or another doubt; inactive = no such curve, though single readings can be large or run the other way
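Parasite growth measured via integrated firefly luciferase reporter in P. falciparum. Infected erythrocytes at 2% hematocrit, 0.05% parasitemia final were treated 96 hours at 37 C under 5% CO2, and luminescence was read.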
Pf growth 48h – inhibits P. falciparum growth in the first generation, 48 h | P. falciparum luciferase growth in erythrocytes, 48 h | Potency, µM (doses to about 28.7 µM), actives largely listed as inhibitors | hit rate 5.9% among 310,000; active = well fitted inhibition curve with a large enough effect; inconclusive = small, poorly fitted or top-dose-only effect, or another doubt; inactive = no such curve, though single readings can be large or run the other way
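First compound was added to culture medium, then infected red cells at 0.1% parasitemia and 2% hematocrit (final). After incubation at 37 C under 5% CO2, luciferase detection reagent was dispensed and light output recorded.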
NS1 function inh – blocks influenza NS1 protein function | Potency, µM (titrated, usually from 46.1 µM) | hit rate 0.4% among 270,000; also: actives are rising curves; nearly all actives have a fitted effect of over 50% in size
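Growth recovery, yeast-based: influenza A NS1 expressed in S. cerevisiae causes slow growth, and suppressors are detected by OD600. The parent strain without NS1 is used as positive control.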
SARS PLP yeast – SARS-CoV PLP inhibition in yeast; S. cerevisiae expressing SARS-CoV PLpro, growth rescue; hit rate 0.19% among 330,000; Potency, µM (series often up to 32.9 µM), most hits filed as activators; AID 485353; also: nearly all actives have a fitted effect of over 55% in size
Of the large screens only hits and unclear results are named; the others gave an inactive call; ! = repeats disagree. Compounds with a hit are over-represented: about 10% of the library has one in this group of screens. Unless noted, calls follow the shape of the full dose curve.

CCOC(=O)/C=c1\s/c(=C\c2c(OCC)ccc3ccccc23)c(=O)n1CC(=O)NCC1CCCO1 (stereo unspecified)	Pf growth 48h 12µM (no result: Pf growth 96h)
O=C(Nc1nnc(-c2cccnc2)o1)c1cccc(Cl)c1	Pf growth 96h inconclusive, Pf growth 48h inconclusive (no result: NS1 function inh)
O=C(N/N=C/c1cccc([N+](=O)[O-])c1)C(=O)N1CCCCCC1	none
CC1(C)SC2[C@@H](N=CN3CCCCCC3)C(=O)N2[C@H]1C(=O)O (stereo partly specified)	Pf growth 96h 17µM, Pf growth 48h inconclusive (no result: NS1 function inh, SARS PLP yeast)
O=C(COC(=O)CNC(=O)C1CCCCC1)Nc1ccccc1Cl	none (no result: NS1 function inh)
O=C(Nc1cc(Cl)ccc1N1CCCC1)C1=NN(c2ccccc2)C(=O)CC1	Pf growth 96h 9.3µM
COC(=O)c1ccc2c(c1)NC(=O)CS2	Pf growth 48h 12µM (no result: NS1 function inh)
COc1ccc(N(CC(=O)Nc2ccc(C)c(F)c2)S(=O)(=O)c2c(C)noc2C)cc1	Pf growth 96h inconclusive, Pf growth 48h 13µM
CC1CN(c2nc(Nc3ccccc3F)nc(N)c2[N+](=O)[O-])CC(C)O1 (stereo unspecified)	Pf growth 96h inconclusive
Cc1ccc(S(=O)(=O)c2cc3ccccc3oc2=O)cc1	none (no result: NS1 function inh)
CC(C)CCN(C(=O)c1ccc(Br)cc1)c1c(N)n(Cc2ccccc2)c(=O)[nH]c1=O	none (no result: NS1 function inh)
COc1cccc(-c2cc(C(=O)Nc3ccncc3)c3ccccc3n2)c1	Pf growth 96h inconclusive, Pf growth 48h 0.74µM
Cc1cccc(NC(=O)Cn2nnc3sc4c(c3c2=O)CC(C)(C)OC4)c1	none
Cc1ccc(S(=O)(=O)N2CCC(C(=O)NCC3CC3)CC2)cc1	Pf growth 48h 5.9µM
CC1CCCC(NC(=O)CCS(=O)(=O)c2ccc3c(c2)NC(=O)CS3)C1C (stereo unspecified)	Pf growth 96h 13µM
CN(C)CCCN(C(=O)c1ccc(S(=O)(=O)N(C)C2CCCCC2)cc1)c1nc2ccc(F)cc2s1	Pf growth 96h inconclusive, Pf growth 48h inconclusive
CN(C)CCNc1nc2c(c(=O)n(C)c(=O)n2C)n1C	none (no result: Pf growth 96h, Pf growth 48h, SARS PLP yeast)
CN(C)c1ccc(S(=O)(=O)N2CCCCC2)cc1NC(=O)C1=NN(c2ccccc2)C(=O)CC1	Pf growth 96h 5.9µM, SARS PLP yeast inconclusive
Fc1ccc(-c2cn(-c3ccccc3)c3[n+]2CCS3)cc1	Pf growth 96h 0.41µM, Pf growth 48h 0.93µM
CC1(C)Cc2c(cnn2-c2cccc(F)c2)C(NC(=O)c2ccc(=O)[nH]n2)C1 (stereo unspecified)	Pf growth 96h inconclusive
N#Cc1ccccc1NC(=O)C(=O)NCCc1csc(-c2ccc(F)cc2)n1	none (no result: NS1 function inh)
O=C(O)CCn1c(SCCOc2ccccc2F)nc2ccccc21	Pf growth 96h 10µM, Pf growth 48h inconclusive
O=C(O)/C(=C\c1cccc(OCc2ccccc2)c1)c1ccc(F)cc1	none
COc1cc(-c2cc(C(=O)Nc3cccc(C(C)=O)c3)c3ccccc3n2)cc(OC)c1OC	Pf growth 48h inconclusive
Cc1ccc(NC(=O)N2C(=O)C3(OCCO3)c3ccccc32)cc1	Pf growth 96h 6.6µM
O=C(CSc1ncnc2sc3c(c12)CCC3)Nc1ccccc1C(=O)O	NS1 function inh inconclusive
COC(=O)c1sccc1NS(=O)(=O)c1ccccc1[N+](=O)[O-]	none (no result: NS1 function inh)
CN(C)C(=O)C(CCN1CCC(O)(c2ccc(Cl)cc2)CC1)(c1ccccc1)c1ccccc1	Pf growth 96h 2.9µM!, Pf growth 48h 2.9µM
COc1ccc(/C(C)=N/NC(=O)c2cc(-c3cccnc3)nc3ccccc23)cc1	none
Cc1ccc(S(=O)(=O)N2CCCCC2)cc1NC(=O)C1=NN(c2ccccc2)C(=O)CC1	Pf growth 96h inconclusive, Pf growth 48h inconclusive (no result: NS1 function inh)
C[C@@H](N)[C@@H](O)c1ccc(O)c(O)c1	Pf growth 96h 0.6µM (no result: NS1 function inh, SARS PLP yeast)
Cc1ccc(S(=O)(=O)NC2CCCCCCC2)cc1	Pf growth 96h 8.3µM
CN(C)c1ccc(NC(=O)CN2CCC(O)(c3ccccc3)CC2)cc1	none
CC(C)C[C@H]1CN=C(Nc2ccccc2)N1CC1CCCCCC1	Pf growth 96h 10µM, Pf growth 48h inconclusive (no result: NS1 function inh)
Cc1cccc(NC(=O)CSc2n[nH]c(-c3cccnc3)n2)c1	Pf growth 96h inconclusive
CC1(C)CC2(CC(c3cccs3)c3cc(Cl)c(O)cc3O2)NC(=S)N1 (stereo unspecified)	Pf growth 96h inconclusive, Pf growth 48h inconclusive
CCCCCCCN1C(Nc2ccccc2)=NC[C@@H]1Cc1ccccc1	Pf growth 96h 5.2µM, Pf growth 48h inconclusive
CCc1nc2ccc(C(=O)NC3CCC(C)CC3)cc2nc1CC (stereo unspecified)	NS1 function inh inconclusive
CCOc1ccc(CNC(=O)C(=O)c2cn(CC(=O)N3CCOCC3)c3ccccc23)cc1OC	none
Cc1ccc(S(=O)(=O)CCC(=O)OCC(=O)c2cc(C)n(C)c2C)cc1	Pf growth 48h inconclusive (no result: NS1 function inh)
CC[N+](CC)(CC)CCOc1ccc(/C=C/c2ccccc2)cc1	Pf growth 96h 0.74µM, Pf growth 48h 0.29µM (no result: NS1 function inh)
O=C(CNc1ccc2ccccc2c1)N/N=C/c1ccc([N+](=O)[O-])o1	Pf growth 96h 3.3µM, Pf growth 48h 9.3µM
CCOC(=O)N1CCN(C(=O)c2ccc(OC(C)=O)cc2)CC1	Pf growth 96h inconclusive (no result: NS1 function inh)
C[C@@]12C(=O)N(CC3CC3)CC(=O)N1[C@H](C1CC1)[C@@H]1C(=O)N(c3ccccc3)C(=O)[C@@H]12	none
COc1ccc(OC)c(NC(=O)CSc2nc3ccccc3c3nc4ccccc4n23)c1	Pf growth 96h inconclusive, Pf growth 48h 0.83µM
CCc1ccc(N=C2NC(=O)CS2)cc1	Pf growth 96h 9.3µM, Pf growth 48h inconclusive
O=C1Nc2ccccc2C1C(C[N+](=O)[O-])c1ccccc1 (stereo unspecified)	none
C/C(=N\NC(=S)NC(C)C)c1ccccc1OC(F)F	Pf growth 96h 8.3µM (no result: NS1 function inh)
O=C(CNCc1ccccn1)Nc1ccc([N+](=O)[O-])cc1C(=O)Nc1ccccc1F	Pf growth 48h inconclusive
O=C1CS/C(=N/N=C2CCCC2)N1	Pf growth 96h 3.3µM (no result: NS1 function inh)
O=C(Nc1ccccc1C(=O)NC1CCCCC1)c1ccccc1	Pf growth 96h 6.6µM, Pf growth 48h inconclusive
O=C(Nc1cccc(S(=O)(=O)N2CCOCC2)c1)C1CCN(S(=O)(=O)c2ccccc2)CC1	Pf growth 96h inconclusive, Pf growth 48h inconclusive (no result: NS1 function inh)
COc1cc(C(=O)Nc2ccc(C)c(S(=O)(=O)N(C)C)c2)ccc1OCC(=O)N1CCOCC1	none (no result: NS1 function inh)
CCOC(=O)C1(Cc2cccc(F)c2)CCN(Cc2cnn(CC)c2)CC1	none
COc1cc(NC(=O)CSc2nc3ccccc3cc2Cc2ccccc2)cc(OC)c1	Pf growth 96h inconclusive, Pf growth 48h 12µM
O=C(O)c1ccc(S(=O)(=O)NC2CCCCCC2)cc1	Pf growth 96h 12µM
Cc1cccc(CCN2C(Nc3ccccc3)=NC[C@@H]2CC(C)C)c1	Pf growth 96h inconclusive, Pf growth 48h 10µM (no result: NS1 function inh)
Cc1ccc(F)cc1NC(=O)CSc1ncccn1	none (no result: NS1 function inh)
CCOCN(C(=O)CCl)c1c(C)cccc1CC	Pf growth 96h inconclusive, Pf growth 48h 13µM (no result: NS1 function inh)
CCN1C(Nc2ccccc2)=NC[C@@H]1CC(C)C	none
O=C(Nc1cccc(S(=O)(=O)NC2=NCCCCC2)c1)c1cc(-c2ccncc2)nc2ccccc12	Pf growth 96h 12µM, Pf growth 48h inconclusive (no result: NS1 function inh)
CNC(=O)CSc1nc2cccnc2n1-c1ccc(F)cc1	Pf growth 96h inconclusive
COC(=O)[C@]1(Cc2ccccc2)N[C@H](CN(C)C(=O)Nc2ccc(OC)cc2)[C@@H]2C(=O)N(Cc3ccccc3)C(=O)[C@@H]21	none (no result: Pf growth 96h, Pf growth 48h, NS1 function inh)
CC(C)COc1cccc(-c2cc(C(=O)Nc3ccon3)c3ccccc3n2)c1	Pf growth 48h 2.1µM
COC(=O)[C@]1(Cc2ccccc2)N[C@H](CN(C)C(=O)C2CCCCC2)[C@@H]2C(=O)N(C)C(=O)[C@@H]21	none (no result: Pf growth 96h, Pf growth 48h, NS1 function inh)
CCOc1ccc(N(CC(=O)Nc2ccccc2OCC)S(=O)(=O)c2c(C)noc2C)cc1	Pf growth 96h 12µM, Pf growth 48h inconclusive
COc1ccc(-c2cc(C(=O)N/N=C(\C)c3cccnc3)c3ccccc3n2)cc1	none
CCc1ccc([C@@H]2CC=C(C(=O)O)[C@H](c3ccc(F)cc3)N2S(=O)(=O)c2ccc(C)cc2)cc1	none (no result: NS1 function inh)
